Source: PubChem
The list is not random: actives were taken first. Their share in the collection is about 4.4%.
tim10-1 inh: growth inhibitors of tim10-1 mutant yeast; actives 2.2% (n = 330,000); AID 463190; S. cerevisiae tim10-1 ts strain growth, BacTiter-Glo, 24 h; inhibition, % at 20 µM;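 active = inhibition of at least 40%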;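 note: mutant grown at 25 °C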
tim23-1 inh: inhibits growth of tim23-1 mutant yeast | inhibition, % at 20 µM | S. cerevisiae tim23-1 growth, BacTiter-Glo luminescence, 24 h | actives 1.3% (n = 330,000);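 active = growth inhibition of the mutant yeast at or above 50%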;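 note: temperature-sensitive mutant grown at 25 °C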
TIM10 inh: growth inhibitors of TIM10 yeast strain | S. cerevisiae TIM10 strain growth, BacTiter-Glo luminescence, 24 h | inhibition, % at 10 µM | actives 1.4% (n = 330,000) | AID 463195;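 active = inhibition of 40% or more at the single tested concentration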;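 note: wild-type TIM10 isogenic control strain grown at permissive 25 °C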
Mot1-301 SUMO: blocks SUMOylation pathway, rescuing yeast Mot1-301 growth; S. cerevisiae Mot1-301 growth rescue, ATP luminescence, 38.5C; percent above DMSO median, 100 means doubled; growth rescue, % at 18.8 µM; actives 1% (n = 320,000); AID 2716;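 active = every valid replicate shows activation above 250% relative to neutral control wells; inactive = the rest, any valid replicate at or below 250%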
PfHsp90 set2: inhibits growth of yeast expressing Plasmodium falciparum Hsp90; inhibition, % at 9.4 µM; actives 0.32% (n = 310,000); S. cerevisiae expressing PfHsp90, BacTiter-Glo ATP, 48 h; yeast lacking PDR1 and PDR3 efflux regulators;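 active = every replicate shows inhibition above about 80%, whatever the replicate mean, limit read from the data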
tim10 confirm: TIM10 yeast growth inhibition, confirmed; inhibition, % at 10 µM; shares compounds with TIM10 inh; actives 63% (n = 4,600); S. cerevisiae tim10 strain growth, BacTiter-Glo luminescence, 24 h;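 active = inhibition of yeast growth at or above a set limit in either of two replicates at 10 µM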; note: this counterscreen used the strain with wild-type TIM10
tim23-1 conf: tim23-1 yeast growth inhibition, confirmed; inhibition, % at 20 µM; actives 83% (n = 4,400); shares compounds with tim23-1 inh; S. cerevisiae tim23-1 growth, BacTiter-Glo luminescence, 24 h; AID 463218;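 active = inhibition above about 39% in either of two replicate wells at 20 µM, limit read from the data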;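 note: temperature-sensitive tim23-1 mutant grown at 25 °C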
Large screens that a line does not name were inactive (follow-up assays come after a bar, where shown).

Cc1ccccc1S(=O)(=O)Cc1ccc(C(=O)NCCCN2CCCC(C)C2)o1 (stereo unspecified)	none
O=C(NCC1CCCO1)c1cc2c([nH]c3ccccc32)c(-c2cccc(Cl)c2)n1 (stereo unspecified)	none
COc1ccc(-c2cc(=Nc3ccc(C)cc3)c3ccccc3o2)cc1	TIM10 inh 55.0 | tim10 confirm 47.1
O=C(NNS(=O)(=O)c1ccccc1)C1CCCCC1	none
O=C(Nc1ccc(N2CCCC2)c(Cl)c1)c1cccs1	tim23-1 inh 50, TIM10 inh 45 | tim10 confirm 34 | tim23-1 conf 55
Cc1ccc(/C=N\NC(=O)C2COc3cc4ccccc4cc3O2)o1 (stereo unspecified)	none
Cc1ccc(O)c(N=NC2=C(O)CC(C)(C)CC2=O)c1	tim23-1 inh 61, TIM10 inh 43 | tim10 confirm inactive | tim23-1 conf 52
O=C(Nc1ccc(OC(F)(F)F)cc1)N1CCN(c2ccnc3cc(Cl)ccc23)CC1	tim23-1 inh 74, TIM10 inh 46 | tim10 confirm inactive | tim23-1 conf 67
Cc1ccc(S(=O)(=O)N2CCCC(C(=O)NCCc3ccc(S(N)(=O)=O)cc3)C2)cc1 (stereo unspecified)	none
Cc1nn(C(C)(C)C)c(OC(=O)c2ccc3c(c2)OCO3)c1Sc1ccccc1	none
O=C1c2ccccc2C(=O)N1OCCCN1C(=O)c2ccccc2S1(=O)=O	none (no result: tim10-1 inh, tim23-1 inh, TIM10 inh, Mot1-301 SUMO)
COc1ccccc1C(=O)NC(=S)/C=C1/N(C)c2ccccc2C1(C)C	tim23-1 inh 51, TIM10 inh 44 | tim10 confirm inactive | tim23-1 conf 42
CC1(c2ccccc2)ON(c2ccccc2C(F)(F)F)C1=O (stereo unspecified)	tim23-1 inh 62, TIM10 inh 54 (no result: PfHsp90 set2) | tim10 confirm 65 | tim23-1 conf inactive
CC(C)c1onc(C(=O)NCc2cccs2)c1[N+](=O)[O-]	none
CC(=O)c1ccc(N=Nc2ccc(C)cc2)cc1	none (no result: Mot1-301 SUMO)
Cc1nc2c(C)cccn2c(=O)c1NC(=O)c1cccc2ccccc12	none (no result: PfHsp90 set2)
O=C(c1ccc([N+](=O)[O-])o1)N1CCc2ccccc2C1	tim23-1 inh 59.0, TIM10 inh 73.1, PfHsp90 set2 inconclusive | tim10 confirm 73.2 | tim23-1 conf inactive
CC(C)=CCc1c(O)ccc(C(=O)Cc2ccccc2)c1O	tim23-1 inh 66.9, TIM10 inh 40.6 | tim10 confirm 58.0 | tim23-1 conf inactive
S=C(NNc1ccnc2cc(Cl)ccc12)Nc1ccccc1Cl	tim23-1 inh 55.8, TIM10 inh 40.1 | tim10 confirm inactive | tim23-1 conf inactive
Cc1cc(NC(=O)c2ccco2)sc1C	tim23-1 inh 52, TIM10 inh 43 | tim10 confirm inactive | tim23-1 conf 59
Cc1ccccc1Oc1nc2c(C)cccn2c(=O)c1/C=C(\C#N)C(=O)NC1CCS(=O)(=O)C1 (stereo unspecified)	TIM10 inh 40.7 | tim10 confirm inactive
CC(C)CN1C(=O)c2ccc(NC(=O)c3cccs3)cc2C1=O	tim23-1 inh 53, TIM10 inh 46 | tim10 confirm 50 | tim23-1 conf 54
CCOC(=O)CCCn1ccc2cc(S(=O)(=O)N3CCCC3)ccc21	none
COc1cccc(/C=N/NC(=O)c2c(C)nc3ccc(Cl)cn23)c1O	tim23-1 inh 59, TIM10 inh 48 | tim10 confirm 65 | tim23-1 conf 58
O=C(COc1ccc2c(c1)oc(=O)c1ccccc12)NC(Cc1ccc(Cl)cc1)C(=O)O (stereo unspecified)	none
NC(=O)c1oc2ccccc2c1NC(=O)c1ccc([N+](=O)[O-])o1	tim23-1 inh 66, TIM10 inh 57 | tim10 confirm 66 | tim23-1 conf 59
COc1ccc(S(=O)(=O)N2CCN(Cc3ccc(Cl)cc3)CC2)cc1	tim23-1 inh 58.4, TIM10 inh 42.3 | tim10 confirm 40.4 | tim23-1 conf 50.5
O=C(NCc1cccs1)c1ccc(CS(=O)(=O)c2ccc(Cl)cc2)o1	none
Cc1cccc(NC(=O)COc2ccc(Br)cc2/C=N/O)c1	tim23-1 inh 50, TIM10 inh 56 | tim10 confirm 61 | tim23-1 conf 78
COCCN(C(=S)Nc1cc(C)cc(C)c1)C(C)c1cccs1 (stereo unspecified)	none
CN(C)c1ccc(C(O)c2cc3ccccc3s2)cc1 (stereo unspecified)	none (no result: tim10-1 inh, tim23-1 inh, TIM10 inh, Mot1-301 SUMO)
CC(=O)N/C(=C\c1ccccc1)C(=O)OCCCOC(=O)/C(=C/c1ccccc1)NC(C)=O	none
CCOc1nc(-c2ccncc2)nc2ccccc12	tim23-1 inh 57, TIM10 inh 58 | tim10 confirm 44 | tim23-1 conf 54
